Consider 7 sequences from the supplement of paper PMC6555819.

Holding throughout (assay): PBM binding z-score (relative to random genomic background probes); higher = stronger binding; sequences stand for … in GC…GCGATTGACAGCGTAGAATGAAGG
Assay [1] concerns FXR:RXRa (NR concentration 270 nM, RXRa partner concentration 90 nM). Summed up: (§1)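 Probes were double-stranded and carried 34-nt variable regions with direct-repeat seeds, single-nucleotide variants, half-site ablations and random human genomic background sequences, printed on custom Agilent 4×180K protein-binding microarrays. Arrays were incubated 1 h with ligand-free nuclear receptor dimers in PBS pH 7.4, 2% milk, 0.02% Triton X-100, 1 mM DTT, 0.2 mg/mL BSA and 0.4 mg/ml salmon testes DNA. Antibodies against each partner (one per run) detected binding, and scanned fluorescence was regression-normalized. Binding z-scores use the random background probes as reference.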

The subject of assay [2] is LXRa:RXRa (NR concentration 270 nM, RXRa partner concentration 90 nM). Summed up: as §1
Assay [3] concerns LXRa homodimer (NR concentration 270 nM). Summed up:
as §1

Assay [4] has as its system LXRb:RXRa (NR concentration 270 nM, RXRa partner concentration 90 nM). In short, it runs like this:
as §1

Assay [5] concerns LXRb homodimer (NR concentration 270 nM). In short, it runs like this: as §1
For assay [6], the system named is PPARa:RXRa (NR concentration 270 nM, RXRa partner concentration 90 nM). In short, it runs like this:
as §1

Assay [7] has as its system PPARg:RXRa (NR concentration 180 nM, RXRa partner concentration 90 nM). Summed up:
as §1

The subject of assay [8] is PPARg:RXRa 270nM:90nM, anti-RXR (NR concentration 270 nM, RXRa partner concentration 90 nM). In short, it runs like this: as §1
The subject of assay [9] is PPARg:RXRa 30nM:10nM, anti-RXR (NR concentration 30 nM, RXRa partner concentration 10 nM). In short, it runs like this:
as §1

Assay [10] has as its system PPARg:RXRa 90nM:30nM, anti-RXR (NR concentration 90 nM, RXRa partner concentration 30 nM). In short, it runs like this:
as §1

Assay [11] concerns PPARg:RXRa DBDmut IVT, anti-RXR (DBD mutation: RXRa K156A/R161A, NR concentration 270 nM, RXRa partner concentration 90 nM). In short, it runs like this:
as §1

Assay [12] concerns PPARg:RXRa IVT, anti-PPARg (NR concentration 270 nM, RXRa partner concentration 90 nM). In short, it runs like this: as §1
Assay [13] relates to PPARg DBDmut:RXRa IVT, anti-PPARg (DBD mutation: PPARg1 K132A/R137A, NR concentration 270 nM, RXRa partner concentration 90 nM). In short, it runs like this:
as §1

The test system of assay [14] is PPARg DBDmut IVT, anti-PPARg (DBD mutation: PPARg1 K132A/R137A, NR concentration 270 nM). Summed up: as §1
Assay [15] concerns PPARg homodimer (NR concentration 180 nM). In short, it runs like this: as §1
Assay [16] has as its system PXR:RXRa (NR concentration 270 nM, RXRa partner concentration 90 nM). In short, it runs like this:
as §1

For assay [17], the system named is PXR homodimer (NR concentration 270 nM). In short, it runs like this: as §1
Assay [18] has as its system RARa:RXR (NR concentration 270 nM, RXRa partner concentration 90 nM). In short, it runs like this:
as §1

The test system of assay [19] is RARa homodimer (NR concentration 270 nM). Summed up:
as §1

Assay [20] relates to RARb:RXRa (NR concentration 270 nM, RXRa partner concentration 90 nM). In short, it runs like this:
as §1

Turning to CCTGCTAGGTCAATTGTCAGCTAAAGCAGCTCGC, the PBM binding z-score in [1] was found to be 2.8; in assay [2], 2; in assay [3], 0.111; in [4], 1.6; in assay [5], 0.259; in assay [6] it was 2.77. For the same sequence, the PBM binding z-score in [7] was 1.83; in assay [8] it was 2.46; in assay [9], -0.128; in [10], 1.54; in assay [11], 4.15; in [12], 3.14. In addition, the PBM binding z-score in [13] is -0.356; in assay [14], -0.703; in assay [15] it was 0.436; in [16], 0.762; in assay [17], -0.49; in assay [18] it was 1.34. Further, the PBM binding z-score in [19] was -0.799; in assay [20], 3.53.

For the sequence TCTAGTAGGCCAGAGGGTCACTCAAGAGGTACGG, the PBM binding z-score in assay [1] was 0.984; in [2] it was 1.06; in assay [3], -0.235; in assay [4] it was 1.23; in [5] it was -0.774; in [6], 3.17. For the same sequence, the PBM binding z-score in assay [7] came out at 4.36; in assay [8] it was 5.3; in [9] it was 4.21; in assay [10], 5.28; in assay [11], 3.6; in assay [12], 4. Moreover, the PBM binding z-score in assay [13] was -0.235; in assay [14], 0.392; in assay [15], 0.62; in assay [16] it was 1.76; in assay [17] it was -0.532; in assay [18], 2.51. Besides, the PBM binding z-score in assay [19] was -0.0158; in assay [20], 2.37.

For GCAGACAGGTGAAACGCAGGTAGCTCAGGGTGGC, the PBM binding z-score in assay [1] is -0.298; in [2] it was -0.318; in assay [3] it was -0.974; in assay [4], -0.61; in assay [5], -1.08; in [6], 0.412. Moreover, the PBM binding z-score in assay [7] is 0.213; in assay [8], -0.178; in [9] it was -0.645; in [10], -0.382; in assay [11] it was 1.07; in assay [12] it was 0.347. For the same sequence, the PBM binding z-score in assay [13] was -0.762; in [14] it was -0.471; in assay [15], -0.599; in assay [16] it was -0.573; in assay [17], -0.785; in assay [18], -0.358. For the same sequence, the PBM binding z-score in [19] was -0.976; in assay [20], 0.536.

In the case of TCGAGTAGGTTAGGGGCATTCACAATGGCGTCGA, the PBM binding z-score is 0.495 in assay [1]; 0.167 in [2]; -0.286 in [3]; 0.973 in [4]; -0.112 in [5]; 1.38 in assay [6]. The PBM binding z-score in assay [7] was 1.01; in assay [8] it was 1.84; in [9] it was 1.59; in [10], 1.94; in [11], 2.39; in [12], 1.39. Also, the PBM binding z-score in assay [13] is -0.325; in [14], -0.622; in assay [15], 0.582; in assay [16] it was 0.481; in assay [17], 0.107; in assay [18], 0.506. The results for the PBM binding z-score in assay [19] and in assay [20] were -0.0724 and 0.977, respectively.

As for AGTCAAAGTTCACCTAGGTAACGTAAGATATGCT, the PBM binding z-score in assay [1] came out at 6.25; in assay [2] it was 5.63; in assay [3], 3.58; in assay [4], 3.92; in [5], 1.2; in assay [6] it was 4.94. The PBM binding z-score in assay [7] turned out to be 7.15; in assay [8] it was 6.41; in assay [9], 3.81; in assay [10] it was 5.63; in assay [11] it was 1.22; in assay [12], 4.08. Further, the PBM binding z-score in assay [13] stood at 1.35; in assay [14], 1.84; in assay [15] it was 2.06; in [16] it was 4.76; in assay [17] it was 3.76; in assay [18], 3.95. In addition, the PBM binding z-score turned out to be 1.51 in assay [19] and 4.99 in [20].

With CCTTTCGGGTCACTGACAGGTTATAGCATTTGGA, the PBM binding z-score in assay [1] was determined as 5.71; in assay [2], 4.35; in assay [3], 0.279; in assay [4] it was 3.33; in assay [5], 0.0515; in [6], 5.09. Further, the PBM binding z-score in [7] came to 3.95; in [8], 4.25; in assay [9], 1.43; in [10], 3.06; in assay [11], 3.4; in [12] it was 3.43. The PBM binding z-score in assay [13] amounted to 0.931; in assay [14] it was 0.0693; in [15], 2.97; in assay [16], 3.79; in [17] it was 0.121; in assay [18] it was 4.74. Moreover, the PBM binding z-score stood at 0.858 in [19] and 4.04 in assay [20].

TCTCGGAGGACACGAAGGTCAGAGCGTTCCAGAG: the PBM binding z-score in assay [1] is 1.4; in [2] it was 1.13; in assay [3] it was 0.0459; in [4], 0.874; in assay [5] it was -1.15; in assay [6], 2.05. In addition, the PBM binding z-score in assay [7] turned out to be 0.373; in [8], 1.63; in [9], 2.34; in assay [10], 2.05; in assay [11], 1.02; in assay [12], 1.49. Moreover, the PBM binding z-score was -0.71 in assay [13]; -1.07 in [14]; 1 in assay [15]; 1.87 in assay [16]; 0.555 in [17]; 1.84 in assay [18]. The PBM binding z-score in assay [19] was -0.476; in assay [20], 3.4.
